# MCF10A rereplic – DNA re-replication induction in MCF 10a cells. Potency, µM (highest dose often 46.1 µM), for inactives: at the highest dose activity, positive = re-replication, hits mostly activators. MCF 10A DNA re-replication, Hoechst nuclear intensity, 48 h. hit rate 2.9% among 350,000; note: potency is the fitted concentration of half-maximal effect; % of control where 0% means no effect; nearly all actives have a fitted effect of over 50% in size
# Giardia kill – kills Giardia lamblia | Giardia lamblia trophozoite viability | activity change, % at 7.66 µM, hits read low | hit rate 0.15% among 340,000 | AID 540267; in the data active = activity change below about -80%; inconclusive = between about -30% and that limit;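 note: parasites exposed to compound for two days anaerobically before the ATP read; % is set by controls: 0 for no effect and ±100 for the full control effect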
#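 Trophozoite viability was measured as ATP-dependent luminescence, read 15-30 min after reagent addition. Before that, parasites at 100 cells/well were exposed to compounds for 48 h, anaerobically, at 37 deg C.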
# IL-1B inflam inh – inflammasome signaling inhibition, IL-1 beta readout. activity change, % at 57.5 µM. THP-1 LPS/ATP IL-1B secretion, AlphaLISA, 16 h; active compounds read low. hit rate 4.7% among 360,000; in the data active = activity change below about -50%; inconclusive = mostly about -30% to -49%; note: % is set by controls: 0 for no effect and ±100 for the full control effect
#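 THP-1 cells pretreated 1 hr with compounds (up to 57.5 uM final), then stimulated with LPS (250 ng/mL final) plus ATP (1.25 mM final); secreted IL-1B measured by AlphaLISA after 16 hr, decreased signal indicating inhibition.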
# Vif-APOBEC3G blk – inhibitors of Vif-APOBEC3G interaction. hit rate 0.076% among 410,000. Q9HC16. HeLa A3G-eYFP + Vif (tagged APOBEC3G with the HIV-1 protein that degrades it), YFP fluorescence, overnight. Potency, µM (top dose mostly 46.1 µM), without a hit: top-dose activity, negative = active, actives largely listed as inhibitors; note: potency is the fitted concentration of half-maximal effect; % is set by controls: 0 for no effect and ±100 for the full control effect; nearly all actives have a fitted effect of over 60% in size
# Target sequence (Q9HC16 whole entry, looked up): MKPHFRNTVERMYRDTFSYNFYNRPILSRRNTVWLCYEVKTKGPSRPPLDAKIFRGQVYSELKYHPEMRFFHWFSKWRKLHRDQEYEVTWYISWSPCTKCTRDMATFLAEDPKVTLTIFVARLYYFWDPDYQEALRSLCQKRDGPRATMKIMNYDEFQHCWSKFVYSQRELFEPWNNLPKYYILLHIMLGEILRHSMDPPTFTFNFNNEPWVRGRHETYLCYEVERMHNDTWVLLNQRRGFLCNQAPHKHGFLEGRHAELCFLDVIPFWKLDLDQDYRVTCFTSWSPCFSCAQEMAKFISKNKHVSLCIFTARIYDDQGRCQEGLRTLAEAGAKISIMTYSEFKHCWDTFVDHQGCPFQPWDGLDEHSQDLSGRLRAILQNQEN
#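 Read-out is eYFP fluorescence (Ex 488/Em 500-530) from Vif-expressing HeLa A3G-eYFP cells; more signal means A3G escaped Vif-mediated degradation. Cells plated overnight, compound pinned in, incubated overnight at 37 deg C.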
# Vif-APOBEC3F blk – Vif-A3F binding inhibition. HeLa A3F-eYFP + Vif (tagged APOBEC3F with the HIV-1 protein that degrades it), YFP fluorescence increase. Potency, µM (top dose mostly 46.1 µM), for inactives: at the top dose activity, negative = active. hit rate 0.2% among 390,000. AID 602313; note: potency is the fitted concentration of half-maximal effect; % of control where 0% means no effect; nearly all actives have a fitted effect of over 65% in size
#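 HeLa cells stably expressing A3F-eYFP plus Vif, plated and incubated overnight at 37 deg C, then exposed to compounds overnight at 37 deg C. Blocked degradation read as raised yellow fluorescence (Ex 488/Em 500-530).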
# SW480 rerep – DNA re-replication induction in SW480 cells | SW480 DNA re-replication, Hoechst DNA content imaging, 48 h | Potency, µM (top dose mostly 46.1 µM), without a hit: at the top dose re-replication activation, most hits filed as activators | hit rate 1.8% among 340,000 | AID 624297; note: potency is the fitted concentration of half-maximal effect; % of control where 0% means no effect; nearly all actives have a fitted effect of over 55% in size
#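 Quantitative HTS format with DMSO vehicle controls; 48 hr drug incubation at 37 C, then 40 min Hoechst staining and scanning imager measurement at 405 nm excitation.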
# Active calls of the source: *; i = inactive; ? = inconclusive; · = no result given; ! = not confirmed by another sample. Only some compounds are listed: those with a hit (about 6.9% of all), similar ones and a draw of the others. Unless noted, calls come from the whole dose curve; as a rule, active = well fitted curve in the direction sought with a large enough effect; inconclusive = small, poorly fitted or top-dose-only effect, or another doubt; inactive = no such curve, though single readings can be large; an effect the other way counts as inactive or inconclusive.
SMILES,MCF10A rereplic,Giardia kill,IL-1B inflam inh,Vif-APOBEC3G blk,Vif-APOBEC3F blk,SW480 rerep
CCn1c(COc2ccc(C)cc2)nc2ccccc21,13%,-2,-76*,-4%,-4%,0%
CCc1ccc(-n2c(=O)c3c4c(sc3n(CC(=O)c3ccc(Br)cc3)c2=O)CCC4)cc1,·,·,·,0%,-2%,·
CN(C)c1ccc(CN2CCc3nc(N4CCN(c5ccccn5)CC4)ncc3C2)cc1,·,·,·,1%,-2%,·
C=CS(=O)(=O)N(Cc1ccc(Cl)c(Cl)c1)C[C@@H](O)CO,?,20,-104*,-25%,-9%,?
COc1ccccc1C(=O)NC1CCN(C(=S)NCCc2ccccc2)CC1,-16%,13,-77*,5%,2%,3%
COC(=O)c1cc(NC(=O)c2ccccc2)c(=O)oc1/C=C/Nc1ccc(Oc2ccccc2)cc1,22%,-18,18,?,8.9µM*,1%
CC(=O)/C(=C/c1ccccc1)C(=O)Nc1ccccc1C,?,-5,-104*,?,-1%,22%
C[C@H](NC(=O)c1nc[nH]c1C(=O)N1CCN(C(=O)OC(C)(C)C)CC1)C(=O)OCc1ccccc1,?,-9,2,-1%,1%,-7%
Clc1nnc(N/N=C/c2ccccc2)c2ccccc12,18µM*,9,-12,-13%,4%,?
O=C(Nc1ccc(N2CCOCC2)c(Cl)c1)c1ccc2c(c1)OCCO2,?,-12,?,0%,1%,-2%
COc1ccc(C(c2nnnn2-c2ccc(OC)cc2)N2CCN(C/C=C/c3ccccc3)CC2)cc1 (configuration not stated),·,·,-53*,-8%,·,·
CCOC(=O)C1CCCN(C(=O)CCS(=O)(=O)c2cc3c(cc2Cl)NC(=O)CO3)C1 (configuration not stated),·,·,·,0%,9%,·
O=S(=O)(c1ccccc1)c1nc(-c2ccccc2Cl)oc1NCCN1CCOCC1,?,-1,-17,-6%,6%,9%
O=C(CSc1nc(Cc2ccccc2)nc2ccccc12)Nc1nc2c(s1)CCCC2,23µM*,-3,-12,-1%,-8%,21µM*
Fc1ccc(C(c2nnc(-c3ccccc3)o2)N2CCN(c3ccccc3)CC2)c(Cl)c1 (configuration not stated),·,·,·,-1%,2%,·
CCN(CC)CCOC(=O)c1ccc(NC(=O)c2cc3c(s2)-c2ccccc2OC3)cc1,·,·,·,?,8%,·
COc1ccc(C(=O)N2CCc3cc(OC)c(OC)cc3C2c2cccc([N+](=O)[O-])c2)cc1OC (configuration not stated),19%,-21,?,-3%,-2%,16%
CNS(=O)(=O)c1cn(CC(=O)N2CCN(c3ccc(C(C)=O)cc3)CC2)cc1S(=O)(=O)NC,·,·,·,1%,5%,·
CCOC(=O)C1(C(F)(F)F)N=C(C(F)(F)F)Nc2ccc(F)cc21 (configuration not stated),-2%,-19,15,0%,1%,13µM*
N#C/C(=N\Nc1cccc([N+](=O)[O-])c1)C(=O)c1ccc(Br)cc1,?,6,-64*,-15%,9%,5%
COc1ccc2nc(NC(=O)C3CCCN(S(=O)(=O)c4cccc5nonc45)C3)sc2c1 (configuration not stated),-2%,18,-53*,-8%,-8%,27%
Cc1ccc(NC(=O)Cn2sc3nc(C)cc(C)c3c2=O)c(Cl)c1,4.6µM*,34,14,0%,-9%,?
CC(C)Cn1c(=O)c2ccccc2n2c(CCC(=O)N3CCN(c4ccccc4)CC3)nnc12,·,·,·,6%,-3%,·
COc1ccccc1NCC(=O)N/N=C(\C)c1cccs1,0%,-12,-18,-7%,3%,-24%
O=C(/C=C/c1cccc([N+](=O)[O-])c1)NCCSCc1ccccc1Cl,25%,2,?,-1%,-9%,-11%
SMILES,MCF10A rereplic,Giardia kill,IL-1B inflam inh,Vif-APOBEC3G blk,Vif-APOBEC3F blk,SW480 rerep
CCC(=O)N1c2ccc(S(=O)(=O)CCC(=O)N3CCN(c4ccc(F)cc4)CC3)cc2CC1C (configuration not stated),·,·,·,0%,0%,·
Cc1ccccc1OCC(=O)NNC(=O)Nc1ccc(Cl)cc1,3.7µM*,13,59,?,·,?
Cn1c(=O)c2nc(SCC(=O)Nc3ccc(Cl)c(Cl)c3)n(C)c2n(C)c1=O,·,·,·,5%,1%,·
COc1ccc(COc2ccsc2C(=O)Nc2ccc(Cl)c(Cl)c2)cc1,18µM*,8,75,-7%,-3%,12%
Cc1ccc(NC(=O)c2ccc(-n3nncc3-c3ccccc3)cc2)cc1,·,2,·,0%,·,·
OCCNC(=S)NCCc1ccccc1,-4%,12,-2,-7%,-14%,?
CNCc1nc(-c2ccc[nH]2)c2cc(Cl)ccc2n1,·,·,·,5%,·,·
COc1cc(OC)c(/C=C/c2c3ccccc3cc[n+]2C)c(OC)c1,·,·,·,-4%,·,·
CN1CCN(c2ccc(CNC(=O)c3cc4ccccc4o3)cc2)CC1,23µM*,12,70,1%,1%,-5%
COc1ccc(CNC(=O)CCCn2ccc3cc(S(=O)(=O)N4CCCC4)ccc32)cc1,21µM*,-5,37,-21%,-6%,7.3µM*
COc1ccccc1-c1cc2nc(C)c(CCC(=O)Nc3ccc(Br)c(C)c3)c(C)n2n1,·,·,·,-1%,-11%,·
N#C/C(=C(/O)COC(=O)CSc1ccc(Cl)cc1)c1nc2ccccc2[nH]1,?,24,-102*,-2%,-13%,?
O=C(Nc1ccc(Cc2ccncc2)cc1)c1ccc([N+](=O)[O-])o1,3.7µM*,-88*,-96*,?,16%,5.2µM*
CSc1ccc(CNCCCSc2ncccn2)cc1,9%,-28,-68*,0%,-11%,-12%
O=C(Nc1ccc(OC(F)F)cc1)c1nc(S(=O)(=O)Cc2ccccc2F)ncc1Cl,·,·,·,-8%,·,·
O=C(NC1CCOCC1)C1CCC(=O)N(Cc2ccc(Cl)cc2)C1 (configuration not stated),9%,10,i,2%,-8%,9.2µM*
CC(=O)N1N=C(c2ccc(Cl)cc2)CC1c1ccco1 (configuration not stated),6%,-15,-10,5%,-2%,-4%
CC(=O)N1CCc2c(sc3c2c(=O)n(-c2ccc(C)cc2)c(=O)n3CC(=O)Nc2ccccc2)C1,·,·,·,-3%,5%,·
COc1ccc(CCNC(=O)c2cnn(-c3ccc(F)cc3)c2C2CCN(C(=O)OC(C)(C)C)CC2)c(OC)c1,·,·,·,6%,-3%,·
CC(C)C[C@@H](CN1CCC[C@H]1CN1C(=O)C(=O)NC[C@@H]1Cc1ccc(O)cc1)N1C[C@H](Cc2ccccc2)N(CC2CCCCCC2)C(=O)C1=O,·,·,-91*,·,·,·
Cc1ccccc1C(=O)Nc1nnc(CC(=O)N/N=C/c2cn(Cc3ccccc3)c3ccccc23)s1,6.5µM*,11,10,1%,?,21µM*
COc1cccc(CC(NC(C)=O)C(=O)NC2CCN(c3c(Cc4ccccc4)c(C)nc4ncnn34)CC2)c1 (configuration not stated),?,1,-5,0%,3%,23µM*!
CC(=O)N1CC(O)CC1C(=O)O (configuration not stated),-1%,·,·,·,·,-2%
Cc1ccc(NC(=O)CN2C(=O)CSc3ccc(S(=O)(=O)N4CCCC4)cc32)c(C)c1,·,·,·,3%,-5%,·
CCOc1ccc2nc(N(CCN(CC)CC)C(=O)/C=C/c3cccs3)sc2c1,?,0,-97*,-1%,-9%,29µM*
Cc1cc(C(=O)CSc2nc3ccccc3o2)c(C)n1C1CC1,23µM*,2,?,-6%,-8%,9%
COc1ccc(C2Nc3ccccc3C(=O)N2Cc2ccco2)cc1 (configuration not stated),·,10,·,-24%,·,·
